One test relates to CSK. The conditions noted are these: concentration: 1 μM, replicates: in singlicate; n = 1.
Another test relates to CSNK1A1L. The conditions noted are these: concentration: 1 μM, replicates: in singlicate; n = 1.
Another test has as its system CSNK1A1. As to conditions: concentration: 1 μM, replicates: in singlicate; n = 1.
For the next test, the system named is CSNK1D. The conditions noted are these: concentration: 1 μM, replicates: in singlicate; n = 1.
Another test deals with CSNK1E. The conditions noted are these: concentration: 1 μM, replicates: in singlicate; n = 1.
The subject of a further test is CSNK1G1. As to conditions: concentration: 1 μM, replicates: in singlicate; n = 1.
The subject of another test is CSNK1G2. The conditions noted are these: concentration: 1 μM, replicates: in singlicate; n = 1.
The test system of the next test is CSNK1G3. The conditions noted are these: concentration: 1 μM, replicates: in singlicate; n = 1.
In another test the test system is CSNK2A1. As to conditions: n = 1.
The subject of a further test is CSNK2A2. The conditions noted are these: n = 1.
The test system of another test is T1, CTK.
T1 construct: gene MATK
As to conditions: concentration: 1 μM, replicates: in singlicate; n = 1.

In another test the test system is DAPK1. As to conditions: concentration: 1 μM, replicates: in singlicate; n = 1.
Another test deals with DAPK2. As to conditions: concentration: 1 μM, replicates: in singlicate; n = 1.
Another test relates to DAPK3. As to conditions: concentration: 1 μM, replicates: in singlicate; n = 1.
The next test deals with T2, DCAMKL1.
T2 construct: gene DCLK1
As to conditions: concentration: 1 μM, replicates: in singlicate; n = 1.

The next test relates to T3, DCAMKL2.
T3 construct: gene DCLK2
The conditions noted are these: concentration: 1 μM, replicates: in singlicate; n = 1.

A further test concerns T4, DCAMKL3.
T4 construct: gene DCLK3
The conditions noted are these: concentration: 1 μM, replicates: in singlicate; n = 1.

The next test relates to DDR1. As to conditions: concentration: 1 μM, replicates: in singlicate; n = 1.
Another test relates to DDR2. As to conditions: concentration: 1 μM, replicates: in singlicate; n = 1.
Another test has as its system T5, DLK.
T5 construct: gene MAP3K12
The conditions noted are these: concentration: 1 μM, replicates: in singlicate; n = 1.

Setting [1] is: concentration: 1 μM, replicates: in singlicate.

Like-named read-outs stand apart in the source and are kept apart here.
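Also: KINOMEscan kinase panel screen.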

For `CC(=O)c1cccc(NC(=O)NC2CCN(c3ccnc(Nc4ccc(F)cc4)n3)C2)c1` (centres unmarked) [GSK1379710], the “%Inh” value in the test with CSK is recorded as 5%; in the test with CSNK1A1L, 0%; in the test with CSNK1A1, 0%; in the test with CSNK1D, 27%; in the test on CSNK1E, 18%; with CSNK1G1 it was 12%. Also, the “%Inh” value in the test with CSNK1G2 was determined as 0%; with CSNK1G3, 25%; in the test on CSNK2A1 (setting [1]) it was 16%; with CSNK2A2 (setting [1]), 15%; with CTK, 0%; in the test with DAPK1, 15%. Also, the “%Inh” value in the test on DAPK2 amounted to 2%; in the test with DAPK3, 26%; with DCAMKL1 it was 6%; with DCAMKL2, 11%; with DCAMKL3 it was 14%; in the test on DDR1 it was 20%. For the same compound, the figures for the “%Inh” value with DDR2 and in the test with DLK were 7% and 29%, respectively.
Take `CCn1c(-c2c(N)noc2C)nc2cnccc21` [SB-737856]: the “%Inh” value in the test with CSK is reported as 0%; with CSNK1A1L it was 18%; in the test on CSNK1A1 it was 0%; in the test on CSNK1D, 13%; in the test on CSNK1E, 11%; in the test with CSNK1G1, 8%. The “%Inh” value turned out to be 0% in the test with CSNK1G2; 9% in the test on CSNK1G3; 0% in the test on CSNK2A1 (setting [1]); 0% in the test with CSNK2A2 (setting [1]); 14% with CTK; 0% in the test with DAPK1. Moreover, the “%Inh” value with DAPK2 came out at 0%; in the test on DAPK3, 0%; with DCAMKL1, 5%; with DCAMKL2, 30%; with DCAMKL3 it was 0%; with DDR1, 0%. In addition, the figures for the “%Inh” value in the test with DDR2 and in the test with DLK were 0% and 41%, respectively.
In the case of `CS(=O)(=O)Cc1ccc(Nc2nccc(-c3c(-c4cccc(NC(=O)C5CCCCC5)c4)nn4ncccc34)n2)cc1` [GSK350559], the “%Inh” value is 10% in the test with CSK; 0% in the test with CSNK1A1L; 7% with CSNK1A1; 0% in the test on CSNK1D; 20% in the test on CSNK1E; 2% in the test on CSNK1G1. Moreover, the “%Inh” value in the test with CSNK1G2 was determined as 5%; in the test with CSNK1G3, 4%; in the test on CSNK2A1 (1 µM), 17%; in the test with CSNK2A2 (1 µM) it was 1%; in the test with CTK, 38%; in the test with DAPK1, 0%. The “%Inh” value in the test with DAPK2 turned out to be 9%; in the test with DAPK3, 0%; in the test on DCAMKL1, 0%; in the test with DCAMKL2, 15%; in the test with DCAMKL3, 0%; in the test with DDR1, 96.6%. Also, the “%Inh” value in the test with DDR2 stood at 54%; in the test with DLK, 41%.
For `CS(=O)(=O)CCNCc1nc(-c2ccc3ncnc(Nc4ccc(OCc5ccccc5)c(Cl)c4)c3c2)cs1.Cl` [GW582764], the “%Inh” value is given as 0% with CSK; 9% in the test with CSNK1A1L; 0% with CSNK1A1; 10% in the test with CSNK1D; 15% with CSNK1E; 0% with CSNK1G1. In addition, the “%Inh” value in the test on CSNK1G2 is reported as 0%; in the test on CSNK1G3 it was 13%; with CSNK2A1 (setting [1]) it was 0%; with CSNK2A2 (setting [1]) it was 0%; in the test with CTK, 0%; with DAPK1 it was 0%. Also, the “%Inh” value in the test with DAPK2 was determined as 0%; in the test with DAPK3, 0%; in the test with DCAMKL1 it was 13%; in the test on DCAMKL2, 0%; with DCAMKL3, 6%; in the test with DDR1, 99.8%. The “%Inh” value in the test on DDR2 amounted to 40%; in the test with DLK, 50%.
For the compound `Cc1ccc(NC(=O)Nc2ccc(Cl)c(C(F)(F)F)c2)cc1-c1ccc(C(=O)Nc2ccncc2)cc1` [GSK1398470], the “%Inh” value in the test with CSK is recorded as 0%; in the test on CSNK1A1L, 9%; in the test on CSNK1A1, 22%; with CSNK1D, 7%; with CSNK1E it was 7%; with CSNK1G1, 11%. Further, the “%Inh” value in the test with CSNK1G2 came out at 24%; in the test with CSNK1G3 it was 21%; with CSNK2A1 (setting [1]), 21%; in the test on CSNK2A2 (setting [1]), 0%; in the test on CTK it was 0%; in the test with DAPK1, 8%. Besides, the “%Inh” value amounted to 21% in the test with DAPK2; 0% in the test with DAPK3; 0% in the test on DCAMKL1; 11% in the test on DCAMKL2; 5% in the test on DCAMKL3; 97.3% in the test with DDR1. Besides, the results for the “%Inh” value in the test on DDR2 and with DLK were 63% and 0%, respectively.
Consider `CCCCc1nn2ncccc2c1-c1ccnc(NC2CC2)n1` [GW684374], for which the “%Inh” value is on record as 2% with CSK; 0% in the test on CSNK1A1L; 18% with CSNK1A1; 90.1% in the test on CSNK1D; 92.4% in the test on CSNK1E; 0% in the test with CSNK1G1. In addition, the “%Inh” value with CSNK1G2 is reported as 0%; with CSNK1G3, 25%; in the test with CSNK2A1 (setting [1]) it was 0%; in the test on CSNK2A2 (setting [1]) it was 5%; in the test with CTK, 0%; with DAPK1, 20%. Further, the “%Inh” value in the test on DAPK2 is given as 0%; with DAPK3, 12%; in the test on DCAMKL1, 0%; with DCAMKL2, 0%; in the test on DCAMKL3, 0%; with DDR1, 67%. In addition, the “%Inh” value in the test on DDR2 is recorded as 23%; in the test on DLK, 35%.
As for `Cc1nccc(-c2c(-c3ccc(F)cc3)ncn2CCCN2CCOCC2)n1.Cl` [SB-282975], the “%Inh” value in the test with CSK was 0%; in the test with CSNK1A1L, 21%; in the test with CSNK1A1, 51%; in the test on CSNK1D, 95.6%; in the test on CSNK1E, 88%; in the test on CSNK1G1, 4%. In addition, the “%Inh” value in the test on CSNK1G2 is 6%; in the test with CSNK1G3 it was 2%; in the test with CSNK2A1 (setting [1]), 1%; in the test with CSNK2A2 (setting [1]), 9%; in the test with CTK, 0%; in the test with DAPK1, 0%. Also, the “%Inh” value with DAPK2 worked out at 99.3%; with DAPK3 it was 0%; with DCAMKL1, 0%; in the test on DCAMKL2, 2%; in the test on DCAMKL3, 3%; with DDR1, 0%. The “%Inh” value with DDR2 and in the test with DLK was 0% each time.

Source of the values: PMC5540273 (PLoS ONE, 2017).
